Measured values from PubChem BioAssay AID1981 (Southern Research Specialized Biocontainment Screening …, 2009).
About 480 (22%) of roughly 2,200 compounds were called active. No rule for the calls is given here. A selection follows. Entries with a potency or affinity are not part of this list.

assay: S. Typhimurium GFP fluorescence modified counterscreen for PhoP regulon inhibitor project dose response (AID 1981); details: 4 h; series mostly up to 150 µM; inhibition: at the top concentration;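 also: 0% = induced DMSO wells and 100% = uninduced wells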

Compound | inhibition
Cc1cccc2nc(CSc3nc4ccccc4o3)cn12 | 1.89% (inactive)
O=C(Cc1ccccc1)NC1c2ccccc2-c2ccccc21 | -8.08% (inactive)
O=C(CSCc1ccccc1)Nc1ccc2c(c1)OCO2 | -12.3% (inactive)
O=C(NCc1ccco1)C1CC(=O)N(CCc2ccccc2)C1 (stereo not given) | -2.95% (inactive)
Cn1cccc1CC(=O)NNC(=S)Nc1ccc(Cl)cc1 | 1.77% (inactive)
NC1=NC(=Nc2ccc(Br)cc2)c2ccccc21 | -1.28% (inactive)
N#C/C=C(/N)c1ccc(Br)cc1 | 7.34% (inactive)
O=c1c(Cl)c(Cl)cnn1-c1ccccc1 | 12.9% (inactive)
O=C(Cc1cn2ccsc2n1)Nc1ccccc1Oc1ccccc1 | -11.4% (inactive)
N#CC1=C(N)N=C(SCc2cccc3ccccc23)C(C(N)=O)C12CCCCC2 (stereo not given) | 34.8% (inactive)
CCCCn1c(/N=C/c2ccccc2NS(=O)(=O)c2ccc(C)cc2)nc2ccccc21 | 15.6% (inactive)
CCOC(=O)C1=C(c2ccccc2)NC(SC)=C(C#N)C1c1ccco1 (stereo not given) | 4.7% (inactive)
FC(F)(F)c1cccc(NC(=S)NCCN2CCOCC2)c1 | -26% (inactive)
Nc1nc(CSc2nc3ccccc3[nH]2)nc(N2CCOCC2)n1 | -4.29% (inactive)
CN1/C(=C\C=N\NC(=O)c2ccccc2Br)C(C)(C)c2ccccc21 | 3.5% (inactive)
CC(C)=CCN1CCN(Cc2ccoc2)CC1CCO (stereo not given) | -23.8% (inactive)
COc1ccc(N2C(=O)[C@@H]3[C@H](C2=O)[C@H]2c4ccccc4C=CN2[C@@H]3C(=O)Nc2ccccc2)cc1 | 12.3% (inactive)
COc1ccc(C(C(=O)NC2CCCC2)N(C(=O)c2ccoc2C)c2cc(C)cc(C)c2)cc1 (stereo not given) | -16.8% (inactive)
Cc1cc(C)nc(Nc2ccc(N3CCCC3)cc2)n1 | 35.5% (inactive)
Cc1ccc(Nc2nc(N)nc(CC#N)n2)cc1 | 12.2% (inactive)
CSc1nnc(NC(=O)CCc2ccccc2)s1 | 31.3% (inactive)
CCN(CC)CCOc1ccc2c(c1)C(=NNC(=O)c1ccccn1)c1cc(OCCN(CC)CC)ccc1-2 | 21.5% (inactive)
CCOC(=O)C(C)/C(C)=N/NC(=O)c1cc2ccccc2cc1O (stereo not given) | 35% (inactive)
O=C1CC(N2CCN(Cc3ccccc3)CC2)C(=O)N1c1ccccc1 (stereo not given) | -3.65% (inactive)

Compound | inhibition
NC(=O)c1c(N)sc2c1CCCCC2 | -4.1% (inactive)
COc1cccc(C2CC(c3ccccc3OC)n3nc(N)nc3N2)c1 (stereo not given) | -9.32% (inactive)
COc1ccc(CC(=O)n2nc(-c3ccccc3)nc2NCc2ccco2)cc1 | -5.7% (inactive)
CCn1c(Cc2ccccc2)nnc1SCC(=O)Nc1ccc(S(N)(=O)=O)cc1 | -19.4% (inactive)
C/C(=N\NC(=O)c1c(Cl)c(C)nn1C)c1cccc(NC(=O)COc2ccc(Cl)cc2)c1 | 0.33% (inactive)
COc1cccc(/C=N/n2c(C)nc3ccccc3c2=O)c1O | 2.55% (inactive)
Cc1cccc(C)c1OCC(=O)Nn1c(COc2ccccc2)nc2ccccc2c1=O | -24.9% (inactive)
C=CCNC(=O)c1ccc(N(C)S(=O)(=O)c2ccc(OC)cc2)cc1 | 4.47% (inactive)
O=C(Nc1nc2ccc(SC(F)F)cc2s1)c1ccc2c(c1)S(=O)(=O)c1ccccc1C2=O | -4.49% (inactive)
Oc1ccc(Nc2nc(-c3cccs3)cs2)cc1 | 30.8% (inactive)
COC(=O)c1cc(C)nc2c1C(=O)C(=O)C=C2N1CCOCC1 | 7.24% (inactive)
Nc1ccc(Nc2ccccc2N)cc1 | 19% (inactive)
Nc1ccc(Nc2ccccc2)c(Cl)c1 | 3.59% (inactive)
O=C(OCC(=O)c1ccc(S(=O)(=O)N2CCCC2)cc1)C1=COCCO1 | 5.66% (inactive)
O=C(NC(NC(=S)Nc1ccc(Cl)c(Cl)c1)C(Cl)(Cl)Cl)c1ccco1 (stereo not given) | -7.65% (inactive)
O=C(NCc1ccco1)c1ccc(Br)s1 | -1.93% (inactive)
CCCCN(C)C(=O)c1cn(C)c2ccc(S(=O)(=O)N(C)C)cc2c1=O | 5.65% (inactive)
CCOC(=O)c1cnc(SCC(=O)Nc2ccc(N3CCOCC3)c(Cl)c2)nc1N | -2.55% (inactive)
Cc1nc(NCc2ccc3c(c2)OCO3)c2oc3ccccc3c2n1 | -17.7% (inactive)
COc1ccc(/C=C/C(=O)NCCc2nc3ccccc3[nH]2)cc1 | 8.18% (inactive)
CCCCn1c(/N=C/c2c[nH]c3ccccc23)nc2ccccc21 | 15.1% (inactive)
O=C1CCc2cc(S(=O)(=O)N3CCN(c4cccc(Cl)c4)CC3)ccc2N1 | -2.32% (inactive)
C=CCN(C(=O)c1cccc(S(=O)(=O)N2CCN(C)CC2)c1)c1nc(-c2ccccc2)cs1 | -7.5% (inactive)
O=C(CCC(=O)c1cccs1)OCC(=O)N1CCN(S(=O)(=O)c2ccccc2)CC1 | -8.31% (inactive)

Compound | inhibition
O=C1c2ccccc2C(=O)N1CCCc1nc2ccccc2c(=O)n1Cc1ccco1 | -21.1% (inactive)
O=C(NCCc1cn2ccccc2n1)c1ccccc1F | 2.71% (inactive)
O=C(c1ccco1)[C@@H]1[C@@H]2C(=O)N(c3ccc(F)cc3)C(=O)[C@@H]2[C@H]2C=Cc3ccccc3N21 | 29.2% (inactive)
Clc1ccc(-c2csc3ncnc(N4CCc5ccccc5C4)c23)cc1 | -12.2% (inactive)
CCCCN(C(=O)NC(=O)Nc1nc2ccc(OC)cc2s1)S(C)(=O)=O | 17% (inactive)
c1csc(C2Nc3ccccc3-c3nc4ccccc4n32)c1 (stereo not given) | 19.2% (inactive)
c1ccc(CSc2snnc2-c2ccccc2)cc1 | -3.35% (inactive)
O=C(Cc1c[nH]c2ccccc12)N/N=C/c1ccc(F)cc1 | -10.3% (inactive)
O=c1[nH]c(NNC(=S)NCc2ccccc2)nc2c1C1(CCCCC1)Cc1ccccc1-2 | 0.42% (inactive)
CN(C(=O)c1cccc(C#N)c1)c1nnc(-c2cnccn2)s1 | -4.29% (inactive)
COc1ccc(-c2ccccc2)cc1NCc1ccccc1C | -12.8% (inactive)
CC(=O)Nc1cccc(-c2csc(Nc3cccc(C)n3)n2)c1 | -15.6% (inactive)
CCOC(=O)C1=C(C)NC(=O)NC1c1ccsc1 (stereo not given) | 1.33% (inactive)
CCOC(=O)C(NC(=O)c1cccc(Cl)c1)(OCc1ccccc1)C(F)(F)F (stereo not given) | 0.14% (inactive)
Cc1ccc(C(=O)N2CC3(C(C)C)CN(C(=O)c4ccc(C)cc4)CC(C(C)C)(C2)C3=O)cc1 | -13.8% (inactive)
O=C(N/N=C/c1ccco1)c1cccc(S(=O)(=O)Nc2ccccc2Cl)c1 | 4.33% (inactive)
CCn1c2ccccc2c2cc(/C=N/NC(=O)c3ccccc3)ccc21 | 20.8% (inactive)
CCN(CC)S(=O)(=O)c1cccc(C(=O)NC(Cc2c[nH]c3ccccc23)c2nnc3n2CCC3)c1 (stereo not given) | -22% (inactive)
Cc1ccc(-n2c(C)cc(/C=N/NC(N)=S)c2C)cc1 | 14.2% (inactive)
O=C(/C=C\c1ccco1)Nc1nc(-c2ccccc2)cs1 | 1.32% (inactive)
COc1cccc(OC)c1C(=O)NC(=S)Nc1cc(-c2nc3ccccc3[nH]2)ccc1Cl | -22.6% (inactive)
Cc1[nH]c2ccccc2c1/C=N/Nc1ccc(F)cc1F | 13.6% (inactive)
